Screening data from PubChem.
Pf apPOL inh: Pf-apPOL DNA polymerase inhibition. inhibition, % at 10 µM. 210,000 compounds, 0.25% hits. Recombinant Pf-apPOL, molecular beacon fluorescence, 1.5 h. AID 1794808
mHTT-CaM PPI inh: mHTT-calmodulin interaction abrogation; P42858; AlphaScreen His-mHTT/GST-CaM binding, luminescence; inhibition, % at 15 µM; 190,000 compounds, 3.6% hits; AID 1671202;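 further: 0% = both proteins with DMSO and 100% = one protein alone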
The depositor's hits bear a star; nt = no result shown. Compounds with a hit are over-represented: about 3.6% of the library has one in this group of screens. No stated cut-off is given here; in the data, active means inhibition above about 50%; inactive means the rest.

SMILES | Pf apPOL inh | mHTT-CaM PPI inh
O=C1C2CCCN2C(=O)c2ccccc2N1CCc1ccccc1 (configuration not stated) | -2.1 | -3.0
Cc1cc[n+](C2C(c3ccc(Br)cc3)C(C#N)=C(S)NC2(O)C2CC2)cc1 (configuration not stated) | -7.1 | 89.0*
Cn1c(=O)c(-c2ccc(C(=O)NC3CC3)cc2)nc2ccccc21 | -0.2 | -3.2
COc1ccc(C(=O)NC2CCN(c3nc4c(s3)c(C)nn4-c3ccccc3)CC2)cc1 | -4.2 | -0.7
Cc1sc2cc(C(=O)N3CCOCC3)[nH]c2c1CN1CCOCC1 | 0.3 | 100.2*
CCCc1nnsc1C(=O)Nc1nnc(-c2ccccc2OC)o1 | -7.7 | -3.9
O=C(Nc1ccc2oc(-c3ccc(F)cc3)nc2c1)c1ccc(Cl)c([N+](=O)[O-])c1 | -5.3 | 2.0
O=C1C(=Cc2ccc(-c3ccccc3[N+](=O)[O-])o2)C(=O)c2ccccc21 | -2.6 | 6.0
Cc1ccc(-c2ncc(C(=O)Nc3ccc(Cl)cc3)c(-c3ccncc3)n2)cc1 | 65.3* | 27.1
CC1=CC(C)C(CNCCN2CCNCC2)C(C)C1 (configuration not stated) | 0.3 | 2.0
CCC(=O)Nc1ccccc1Cl | -0.2 | -9.9
O=C(NCCCN1CCCC1)C1CCCN(c2ncc(-c3ccccc3)cn2)C1 (configuration not stated) | -2.9 | 41.0
O=C1CC(c2c[nH]c3ccccc23)C(=O)N1c1ccc(O)cc1 (configuration not stated) | -4.2 | 76.6*
CCCC(=O)NC(c1cccs1)c1ccc2cccnc2c1O (configuration not stated) | -1.0 | 100.0*
COc1ccc(C(/C=C2\N(C)c3ccccc3C2(C)C)C[N+](=O)[O-])cc1 (configuration not stated) | 0.2 | 50.0
COc1cc(NC(C)=O)c(OC)cc1Cl | -5.7 | -0.6
Cc1nn(S(=O)(=O)c2cccc([N+](=O)[O-])c2)c(C)c1Br | 4.3 | 6.5
CN(CC(=O)N1N=C(c2ccc(F)cc2)CC1c1ccc(F)cc1)C(=O)C1CCC1 (configuration not stated) | -4.7 | 42.9
Cc1ccc(C2C(C#N)=C(N)Oc3c2ccc2cccnc32)cc1 (configuration not stated) | -5.0 | 58.3*
COc1ccc2[nH]c(C(=O)Nc3nc4ccccc4s3)cc2c1 | -22.7 | nt
Cc1cc(C2C(C#N)=C(N)N(c3cccc([N+](=O)[O-])c3)C3=C2C(=O)CC(C)(C)C3)c(C)s1 (configuration not stated) | -4.0 | 46.0
COc1ccc(-c2nc3n(n2)C(c2ccc(OC)cc2)C2=C(CCCC2=O)N3)cc1 (configuration not stated) | -1.4 | 46.9
N#CSC(CS(=O)(=O)c1cccc([N+](=O)[O-])c1)c1ccccc1 (configuration not stated) | -7.4 | 93.7*
O=S(=O)(Nc1cccnc1)c1cc(Cl)sc1Cl | -8.9 | nt
Cc1n[nH]c(C)c1NC(=O)c1cc2c(C)nn(-c3ccccc3)c2s1 | -6.5 | 40.0
SMILES | Pf apPOL inh | mHTT-CaM PPI inh
Cc1cc([N+](=O)[O-])cc(/C=C2\C(=O)NN(c3ccc(Br)cc3)C2=O)c1O | -0.2 | 12.0
O=[N+]([O-])c1cccc(S(=O)(=O)n2cc(Br)cn2)c1 | -2.0 | 80.4*
CCOc1ccc(CNS(=O)(=O)c2ccc3[nH]c4c(c3c2)CCCC4)cc1OC | 0.2 | 59.0*
CCOc1ccccc1NS(=O)(=O)c1ccc2[nH]c(=O)c(=O)[nH]c2c1 | -5.1 | -3.0
O=[N+]([O-])c1ccc(O)c(C2=NNC(c3ccc(Cl)cc3)C2)c1 (configuration not stated) | -0.6 | 55.2*
Cc1ccc([N+](=O)[O-])cc1NC(=O)c1cccc(C(=O)Nc2cc([N+](=O)[O-])ccc2C)n1 | 66.9* | 2.0
COc1ccc(C2C3=C(CC(C)(C)CC3=O)Nc3nc(-c4ccc(O)cc4)nn32)cc1 (configuration not stated) | 1.5 | 50.2*
O=C(Nc1ccc2ncnc(N3CCCCC3)c2c1)c1ccccc1 | 0.2 | 27.3
O=C(Nc1ccc(F)c(Cl)c1)c1ccc2c(c1)OCO2 | -2.8 | -3.4
COc1ccc(CNc2ccc3c(c2)CCC3)cc1 | 3.8 | 68.1*
O=S(=O)(Nc1cccnc1)c1ccc2[nH]c3c(c2c1)CCCCC3 | -4.5 | 34.6
CC1CC(=O)C2=C(C1)OC(N)=C(C#N)C2c1ccccc1F (configuration not stated) | -2.5 | -6.9
COc1cc(C=C2Oc3c(ccc(O)c3CN3CCCCCC3)C2=O)cc(OC)c1OC | -45.8 | 27.5
CCOc1ccc(N=c2scc(-c3ccc(F)cc3)n2CCCO)cc1 | -6.9 | 31.0
Cn1cccc1C1CC(c2ccccc2Cl)=NN1C(=O)CN1CCOCC1 (configuration not stated) | -0.9 | 22.5
CC(C)C(=O)NC(c1cccs1)c1cc([N+](=O)[O-])c2cccnc2c1O (configuration not stated) | -4.7 | 100.0*
CCC(=O)N(C)CC(=O)N1N=C(c2ccc(F)cc2)CC1c1ccc(F)cc1 (configuration not stated) | 0.0 | 66.1*
Cc1cccc(Nc2nccc(C3CCCN(C(=O)C4CC4)C3)n2)c1 (configuration not stated) | -5.1 | 43.9
CC1CC(C)CN(C(=O)c2coc(=O)c3ccccc23)C1 (configuration not stated) | 4.1 | 3.0
Cc1ccc(-n2c(O)cnc2Nc2nc(C)cc(C)n2)cc1 | 24.1 | 2.0
